Most compounds without a hit are left out; they make up all but 3.5% or so of the library.
KCNK9 inh = KCNK9 potassium channel inhibitors, primary screen, HEK293 cells, thallium flux; B-score at 10 µM; AID 488922, 2010; 1.2% of 310,000 active; FluxOR thallium flux fluorescence; stronger effect = lower value;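 active = ratio B-score over 3 SD below the library mean, with starting fluorescence within 5 SD of its mean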;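 also: negative B-score means less thallium flux so channel inhibition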
KCNK3 block = human KCNK3 channel inhibitors, primary screen, CHO cells, FluxOR thallium flux, B-score. 0.84% of 340,000 active. B-score at 10 µM. Potassium channel subfamily K member 3 (Homo sapiens), O14649. FluxOR fluorescence; stronger effect = lower value;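 active = B-score under library mean minus 4 SD, starting fluorescence ratio at most library mean plus 5 SD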;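 also: more negative B-score means stronger inhibition of thallium flux through KCNK3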
TMEM16A inh = TMEM16A chloride channel inhibitors, primary screen, cell-based, HTS; HEK293 TMEM16A/YFP iodide influx fluorescence, ionomycin; AID 588511, 2011; normalized B-score (activity score, 25-100; higher = stronger inhibition) at 10 µM; 1.2% of 310,000 active;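 active = ratio plate-corrected score three or more library SD toward inhibition, starting fluorescence score within five deviations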;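 also: score derived from kinetic fluorescence span divided by baseline fluorescence per well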
Target sequence (Q8BHY3 whole entry, looked up): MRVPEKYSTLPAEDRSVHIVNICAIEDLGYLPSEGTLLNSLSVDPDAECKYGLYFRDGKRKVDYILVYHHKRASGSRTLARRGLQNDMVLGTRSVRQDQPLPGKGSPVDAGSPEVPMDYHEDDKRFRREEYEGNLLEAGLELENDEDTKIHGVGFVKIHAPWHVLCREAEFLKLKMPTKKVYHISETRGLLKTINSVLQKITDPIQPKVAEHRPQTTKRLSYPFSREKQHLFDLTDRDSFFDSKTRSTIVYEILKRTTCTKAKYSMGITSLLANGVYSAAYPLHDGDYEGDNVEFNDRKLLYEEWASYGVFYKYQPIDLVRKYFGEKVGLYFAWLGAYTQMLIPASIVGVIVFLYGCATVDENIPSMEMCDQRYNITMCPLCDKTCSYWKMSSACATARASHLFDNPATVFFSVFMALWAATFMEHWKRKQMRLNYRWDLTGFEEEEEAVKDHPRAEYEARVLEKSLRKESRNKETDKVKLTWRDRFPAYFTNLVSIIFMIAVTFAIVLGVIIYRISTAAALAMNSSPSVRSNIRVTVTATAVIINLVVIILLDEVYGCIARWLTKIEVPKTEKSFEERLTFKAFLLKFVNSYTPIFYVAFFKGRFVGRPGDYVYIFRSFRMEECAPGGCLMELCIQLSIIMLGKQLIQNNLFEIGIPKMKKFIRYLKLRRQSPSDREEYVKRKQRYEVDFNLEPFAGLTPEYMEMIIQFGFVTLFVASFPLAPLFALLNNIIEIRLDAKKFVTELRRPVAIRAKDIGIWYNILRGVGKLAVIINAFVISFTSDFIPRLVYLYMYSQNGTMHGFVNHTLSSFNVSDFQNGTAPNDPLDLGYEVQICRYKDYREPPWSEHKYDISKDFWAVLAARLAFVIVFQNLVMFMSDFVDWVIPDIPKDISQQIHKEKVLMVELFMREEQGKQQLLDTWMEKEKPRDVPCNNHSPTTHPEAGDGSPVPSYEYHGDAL
TMEM16A act = TMEM16A chloride channel activators or potentiators, primary screen, cell-based, HTS; Anoctamin-1 (Mus musculus), Q8BHY3; AID 623877, 2012; 0.3% of 340,000 active; HEK293 TMEM16A/YFP-H148Q/I152L, iodide quench fluorescence; stronger effect = lower value; B-score at 10 µM;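 active = fluorescence-ratio B-score plate-corrected deviation score at least 3 library SD below zero, with starting fluorescence score within 5 deviations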;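 also: channel opened by trigger with iodide after compound preincubation; score built on the fluorescence ratio of max minus min over baseline; more negative score means more quench and so TMEM16A activation or potentiation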
Kir21 inh = inhibitors of mouse Kir2.1 inward-rectifier potassium channel. Inward rectifier potassium channel 2 (Mus musculus), P35561. HEK293-Kir2.1, FluxOR thallium flux fluorescence; stronger effect = lower value. 0.85% of 310,000 active. B-score at 10 µM;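 active = fluorescence ratio B-score at or below minus 3 SD of library scores, with starting-brightness B-score within 2 SD, cut at about -4.2 in these data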;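 also: channel flux triggered by added potassium and thallium sulfate stimulus; B-score of peak minus minimum fluorescence over baseline after thallium stimulus; more negative B-score means stronger Kir2.1 block with less thallium influx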
KCNK9 block conf = KCNK9 potassium channel inhibitors, confirmation, HEK293 cells, thallium flux, duplicate. FluxOR thallium flux fluorescence. shares compounds with KCNK9 inh. AID 492992, 2010. inhibition, % at 10 µM. 43% of 4,900 active;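 active = thallium signal inhibited by more than 5 SD of the compound-free buffer control wells, on both duplicate plates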
Kir21 sel = mouse Kir2.1 channel inhibition, confirmation, selectivity assay for KCNK9 modulator project, cell-based, HEK293, thallium flux; shares compounds with KCNK9 inh; Kir2.1 cells, FluxOR thallium flux fluorescence; 4% of 4,900 active; inhibition, % at 10 µM;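 active = thallium signal drop more than 5 SD beyond the mean of the no-compound control wells, seen in both duplicate plates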;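 also: signal is fluorescence rise after thallium addition divided by baseline fluorescence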
HEK293 Tl ctr = thallium flux in non-induced HEK293 cells, confirmation, counter-screen for KCNK9 inhibitor project, cell-based, second counter screen, non-induced KCNK9-HEK293; shares compounds with KCNK9 inh; FluxOR thallium flux; inhibition, % at 10 µM; 40% of 4,900 active;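 active = thallium signal drop beyond 5 SD of the untreated control mean, on both duplicate plates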
Large screens that a line does not name were inactive (follow-up assays come after a bar, where shown).

CC/C(=N\NC(=O)c1ccncc1)C12CC3CC(CC(C3)C1)C2	none
O=C(c1ccc2c(c1)OCO2)C1CCCN(Cc2c(F)ccc(F)c2F)C1 (configuration not stated)	none | KCNK9 block conf inactive | Kir21 sel inactive | HEK293 Tl ctr inactive
NC(=O)C1CCN(C(=S)NCCc2ccccc2)CC1	none
C=CCn1c(COc2ccc3c(c2)CCCC3)nnc1SCC(=O)Nc1cccc(SC)c1	none | KCNK9 block conf inactive | Kir21 sel inactive | HEK293 Tl ctr 30%
CCCOc1ccc(-c2nnn(CC(=O)Nc3cccc(C(=O)OC)c3)n2)cc1	none
CCOC(=O)c1ccc(N=c2sc(C(=O)OC)cc(=O)n2Cc2ccco2)cc1	none | KCNK9 block conf inactive | Kir21 sel inactive | HEK293 Tl ctr 38%
CCc1ccc(NC(=O)CSc2nc3ccccc3nc2N2CCCC2)cc1	none | KCNK9 block conf inactive | Kir21 sel inactive | HEK293 Tl ctr inactive
CC12CCC(=O)C=C1CCC1C2C(O)CC2(C)C1CCC2(O)C(=O)COC(=O)COCC(=O)O (configuration not stated)	none (no result: KCNK9 inh, TMEM16A inh, Kir21 inh)
Cc1cc(C(=O)Cn2nc(C(=O)O)c3ccccc3c2=O)c(C)n1-c1cccc(C(F)(F)F)c1	none | KCNK9 block conf inactive | Kir21 sel inactive | HEK293 Tl ctr inactive
O=C(c1cccs1)N1CCc2c([nH]c3ccccc23)C1c1ccccn1 (configuration not stated)	KCNK9 inh -9 | KCNK9 block conf inactive | Kir21 sel inactive | HEK293 Tl ctr inactive
O=C(Nc1ccccc1)c1ccccc1OS(=O)(=O)c1ccccc1	none
C(=C\n1nnc2ccccc21)/c1ccc[nH]1	none
Cc1cccc(CN2C(=O)[C@H]3Cc4c([nH]c5ccccc45)C(C)(C)N3C2=O)c1	none | KCNK9 block conf inactive | Kir21 sel inactive | HEK293 Tl ctr inactive
CC(C)CC1NC(=S)N(Cc2ccccc2)C1=O (configuration not stated)	none
O=C(NCc1ccc2c(c1)OCO2)c1ccc(COc2cc(Cl)ccc2Cl)o1	none
NC(=O)CSc1nnc(-c2cccs2)n1Cc1ccco1	none
Cc1c(C(=O)N(C)C(C)c2ccccn2)oc2c(F)cccc12 (configuration not stated)	none
O=C(NC1(Cc2ccccc2)CCN(CCCc2ccccc2)C1=O)c1ccccc1 (configuration not stated)	none (no result: KCNK9 inh, TMEM16A inh, Kir21 inh)
Cc1ccc(C)c2nc3sc(C(=O)N4CCCc5ccccc54)c(N)c3cc12	KCNK9 inh -9.1 | KCNK9 block conf 39% | Kir21 sel inactive | HEK293 Tl ctr 73%
COC(=O)c1cc2ccsc2n1Cc1nc(-c2ccc(OC)cc2)oc1C	KCNK9 inh -8.36 | KCNK9 block conf 39.5% | Kir21 sel inactive | HEK293 Tl ctr 51.5%
Cc1ccc(/C=N/n2cnc3sc(C)c(C)c3c2=O)o1	none | KCNK9 block conf inactive | Kir21 sel inactive | HEK293 Tl ctr inactive
O=C(Nc1cccc(Cl)c1)N(CCN1CCOCC1)Cc1cccc(Cl)c1	KCNK9 inh -12, KCNK3 block -11 | KCNK9 block conf 54% | Kir21 sel inactive | HEK293 Tl ctr 34%
CCOC(=O)C1=C(CSc2nc(C)cc(C)c2C#N)OC(N)=C(C#N)C1c1ccccc1 (configuration not stated)	KCNK9 inh -14 | KCNK9 block conf 56% | Kir21 sel inactive | HEK293 Tl ctr 48%
CC(NCC(=O)NC(=O)NC1CCCC1)c1ccc(Cl)cc1Cl (configuration not stated)	none | KCNK9 block conf inactive | Kir21 sel inactive | HEK293 Tl ctr inactive
Cc1cccc(-c2ncc(CN3CCN(CC(C)C)C(CCO)C3)cn2)c1 (configuration not stated)	none | KCNK9 block conf inactive | Kir21 sel inactive | HEK293 Tl ctr inactive
CCc1nnc(NS(=O)(=O)c2ccc(N/C=C(\C=O)c3nc4cc(Cl)ccc4o3)cc2)s1	none | KCNK9 block conf inactive | Kir21 sel inactive | HEK293 Tl ctr inactive
CN(C)c1ccc(N=c2sc3ccccc3n2C)cc1	none | KCNK9 block conf inactive | Kir21 sel inactive | HEK293 Tl ctr inactive
CC(C)N(C(C)C)S(=O)(=O)c1ccc(Cl)nc1	none
Brc1ccc(Cn2c(-c3ccc(Br)o3)nc3ccccc32)o1	KCNK9 inh -8.8 (no result: TMEM16A inh) | KCNK9 block conf inactive | Kir21 sel inactive | HEK293 Tl ctr 32%
CN(CC(=O)Nc1ccc(Cl)c(C(F)(F)F)c1)C(=O)Cc1ccsc1	none
COc1ccc(N2CCN(C(=O)CSc3nc4nc(C)cc(C)n4n3)CC2)cc1	none (no result: KCNK9 inh, TMEM16A inh, Kir21 inh)
Cn1c(CC(=O)Nc2ccccc2C(F)(F)F)c(Sc2ccccc2)c2ccccc21	none
COc1ccc2nc(Nc3nc(CSc4ccc(C)cc4)cc(=O)[nH]3)nc(C)c2c1	none | KCNK9 block conf inactive | Kir21 sel inactive | HEK293 Tl ctr inactive
COc1ccc(OC)c(-c2nc(C(=O)NCC3CCCO3)cc3c2[nH]c2ccccc23)c1 (configuration not stated)	none
CSCCC(NC(=O)/C(=C\c1ccc(Cl)cc1)NC(=O)c1ccccc1)C(=O)O (configuration not stated)	none
Cc1nnc(SCC(=O)Nc2cc(C(C)(C)C)nn2-c2ccccc2)s1	none
C=CCCC(=O)Nc1nc(C)c(-c2csc(Nc3cc(OC)ccc3OC)n2)s1	KCNK9 inh -8.7 | KCNK9 block conf 56% | Kir21 sel inactive | HEK293 Tl ctr 28%
Cc1cc(C(=O)N2CCCC(N3CCN(c4cccc(C(F)(F)F)c4)CC3)C2)c(C)o1 (configuration not stated)	none | KCNK9 block conf inactive | Kir21 sel inactive | HEK293 Tl ctr inactive
CCOC(=O)c1sc(-c2ccc(OC)cc2)cc1NC(C)=O	none (no result: TMEM16A inh) | KCNK9 block conf inactive | Kir21 sel inactive | HEK293 Tl ctr inactive
Cc1cc(NC(=O)C(C)Oc2ccccc2)no1 (configuration not stated)	none
COc1ccc2c(c1)C(=O)[C@@H](O)[C@H](c1ccc(OC)c(Br)c1)O2	none
Cc1ccc(Cn2cc(SCC(=O)Nc3nccs3)c3ccccc32)cc1	none | KCNK9 block conf inactive | Kir21 sel inactive | HEK293 Tl ctr inactive
O=C(c1oc2ccccc2c1CSCc1ccccc1)N1CCN(c2ncccn2)CC1	KCNK9 inh -9.6 | KCNK9 block conf 23% | Kir21 sel inactive | HEK293 Tl ctr inactive

Screening data as filed in PubChem.
